Hits are enriched below; roughly 2.4% of the tested compounds scored in any of these assays.
D2 PAM-1: potentiates the human D2 dopamine receptor allosterically; AID 624464; P14416; hit rate 0.23% among 360,000; potentiation, % (test concentration not listed); DiscoveRx D2 beta-arrestin cells, luminescence, 90 min; 100% = 57 uM dopamine signal; in the data active means potentiation above about 50%; inconclusive means mostly about 30% to 49%
Target sequence (P14416 whole entry, looked up): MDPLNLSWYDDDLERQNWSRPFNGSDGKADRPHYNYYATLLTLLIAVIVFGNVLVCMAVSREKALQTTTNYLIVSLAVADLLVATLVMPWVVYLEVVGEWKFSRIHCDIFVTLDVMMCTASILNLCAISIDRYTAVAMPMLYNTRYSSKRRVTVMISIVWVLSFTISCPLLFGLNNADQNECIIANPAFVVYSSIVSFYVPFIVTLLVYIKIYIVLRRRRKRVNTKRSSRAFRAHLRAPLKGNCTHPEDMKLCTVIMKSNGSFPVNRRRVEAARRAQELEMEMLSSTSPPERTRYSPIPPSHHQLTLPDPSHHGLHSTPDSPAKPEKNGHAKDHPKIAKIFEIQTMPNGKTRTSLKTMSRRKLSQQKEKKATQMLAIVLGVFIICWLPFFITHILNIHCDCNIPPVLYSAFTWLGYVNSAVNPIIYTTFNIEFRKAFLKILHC
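D2 cells co-treated with compound plus 50 nM dopamine (EC20) for 90 min at 37 deg C to detect potentiation. Beta-arrestin recruitment was read as enzyme-fragment luminescence after 1 h at ambient temperature. Full response was set by 57 uM dopamine.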
D2 antagonist: antagonists of human D2 dopamine receptor | P14416 | HEK293 TREx D2 cells, calcium flux, dopamine EC80 | inhibition, % at 10 µM | hit rate 2% among 340,000; in the data active means inhibition above about 30%; inactive means below that, where a call was filed; further: 0% is about no effect
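In this primary screen, negative modulation is detected by tracking calcium flux after an EC80 dopamine challenge in inducible HEK293 T-REx D2 cells preexposed to test compound for 180 s.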
D2 ag-1: agonists of human D2 dopamine receptor | activation, % at 2 µM | P14416 | HEK293 T-REx D2 cells, calcium flux agonist mode | AID 485358 | hit rate 0.53% among 340,000;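 active means activation over 3 SD above normal in the single-dose calcium agonist read, cut at about 30% in these data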; further: 0% is about no effect
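Tetracycline-induced HEK293 Trex cells with D2 receptor force-coupled to calcium signaling, plated overnight at 30 C and loaded with no-wash calcium dye. Calcium flux read kinetically for 180 s after compound addition; responses flag agonists.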
D2 ag-2: agonists of human D2 dopamine receptor (beta-arrestin) | P14416 | AID 624465 | DiscoveRx PathHunter D2 beta-arrestin, luminescence, 90 min; 100% = 57 uM dopamine signal | activation, % (test concentration not listed) | hit rate 0.084% among 360,000; in the data active means activation above about 40%; inconclusive means between about 15% and that limit
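Agonist mode: compounds alone added to overnight-plated D2 PathHunter cells for 90 min at 37 C, with 57 uM final dopamine (EC100) defining full response. Beta-arrestin recruitment detected by chemiluminescent reagent, read after 1 h at ambient temperature.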
D2 PAM-2: positive allosteric modulators of human D2 dopamine receptor; potentiation, % at 10 µM; P14416; HEK293 T-REx D2, calcium flux, EC20 dopamine potentiation; AID 485347; hit rate 0.34% among 340,000;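 active means potentiation over 3 SD above the plate norm, cut at about 30% in these data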; further: 0% is about no effect
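Using a no-wash calcium dye in inducible, force-coupled HEK293 Trex cells expressing D2, we tracked fluorescence each second for 180 s after compound, then for 180 s after EC20 dopamine to detect augmented signalling.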
Active calls of the source: *; ? = inconclusive; . = no result shown.

SMILES	D2 PAM-1	D2 antagonist	D2 ag-1	D2 ag-2	D2 PAM-2
CN1CCN(C2Cc3ccccc3Sc3cc(C(F)(F)F)ccc32)CC1 (configuration not stated)	-3	.	.	2	.
COc1ccc(-n2nc(C(=O)N3CCN(c4ccc(F)cc4)CC3)c3ccccc3c2=O)c(OC)c1	-5	34*	9	-1	-15
OC1(c2ccc(Br)cc2)CCN(Cc2cccc(Br)c2)CC1	-82	103*	0	1	-42
Cc1ccc(S(=O)(=O)NC(CC(=O)O)c2cccs2)cc1 (configuration not stated)	8	-3	0	6	0
COc1ccc(-n2c(=O)c3ccc(C(=O)NCc4ccc(C)cc4)cc3n(CC(=O)Nc3ccc(C)cc3)c2=O)cc1	.	.	1	.	.
COc1ccc(NC(=O)C2=C(C)Nc3c(C(=O)Nc4ccc(C)cc4)cnn3C2c2cccc(Cl)c2)cc1 (configuration not stated)	.	.	0	.	-7
O=S(=O)(c1ccccc1)c1cc(O)ccc1O	-1	2	1	?	12
CN(CC(=O)Nc1ccccc1Cl)S(=O)(=O)c1ccc(C(=O)N2CCOCC2)s1	.	.	.	.	3
CC1CC(C)CN(CCCSc2ccccc2)C1 (configuration not stated)	-38	25	0	-4	11
Fc1ccc(Nc2nc3ccccc3s2)cc1	-36	33*	1	3	-5
Cc1cc(Br)ccc1NC(=O)CNC(=O)COc1ccccc1C	-13	32*	0	-5	-14
CC1CCN(CCCn2c(=S)[nH]c3ccccc3c2=O)CC1	-42	22	0	-3	-18
CN(C)S(=O)(=O)c1cccc(NC(=O)CNCC2CCCCC2)c1	-21	55*	0	4	-24
COC(=O)c1sc(=S)n(-c2ccccc2OC)c1N	-2	0	0	-1	31*
COc1ccc2c(c1)C=C(CN1CCN(Cc3ccccc3C)C(CCO)C1)CO2 (configuration not stated)	-25	58*	-1	4	-20
CC(=O)NC(c1cccc(F)c1)c1nc(-c2ccccc2C)cs1 (configuration not stated)	-5	.	.	-3	.
CCOC(=O)C1=C(C)N=c2s/c(=C3/C(=O)Nc4ccccc43)c(=O)n2C1c1ccc(C)cc1 (configuration not stated)	-18	-6	-1	-5	3
COc1ccccc1N1CCN(C(=O)c2cnn(-c3ccc(F)cc3F)c2C2CCNCC2)CC1	.	.	0	.	-4
CN1c2ccccc2C(C)(C)[C@]12C=Cc1cc(O)ccc1O2	19	-1	0	-2	-28
COc1ccccc1CN1C(=O)[C@@H]2C(CCC(N)=O)NC3(C(=O)Nc4c3ccc(Cl)c4C)[C@@H]2C1=O (some centres not stated)	0	-3	0	-1	32*
COc1cccc(CNCCSc2nnnn2C)c1OCc1ccccc1	.	.	0	.	-7
CCOc1ccc(C2C(C(=O)Nc3ccc(OC)cc3)=C(C)Nc3nc(SCc4ccc(Cl)cc4)nn32)cc1 (configuration not stated)	.	.	-1	.	2
CCc1ccccc1NC(=O)NC1CC2CCC(C1)N2Cc1cccs1 (configuration not stated)	-26	55*	-1	-3	-18
O=C(NNS(=O)(=O)c1ccccc1[N+](=O)[O-])c1cccc(Br)c1	11	.	.	3	.
Cc1ccc(NC(=S)N2CCC(c3ccccc3)C2)c(Cl)c1 (configuration not stated)	-7	30*	-1	-3	-3
SMILES	D2 PAM-1	D2 antagonist	D2 ag-1	D2 ag-2	D2 PAM-2
COc1ccc(-c2nc(CS(=O)CC(=O)NCc3ccco3)c(C)o2)cc1 (configuration not stated)	-2	-3	-1	-2	-7
COc1ccc(NC(=O)CSc2nnc(C3CC3)n2C)cc1	-13	5	2	-1	-1
O=C1CSC(c2cccnc2)N1Cc1cccnc1 (configuration not stated)	7	-17	0	-2	-1
CCOC(=O)C1=C(O)C(=O)N(c2ccc(S(N)(=O)=O)cc2)C1c1cccc([N+](=O)[O-])c1 (configuration not stated)	2	22	0	0	4
CC(C)C[C@@H](C(=O)NC1CCN(Cc2ccccc2)CC1)N1C(=O)N2CCc3c([nH]c4ccccc34)[C@@]2(C)C1=O	-83	31*	1	-8	-15
CCc1ccc(CN(Cc2cn[nH]c2-c2ccc(OC)cc2)C(=O)Nc2ccc(C)c(F)c2)cc1	.	.	.	.	-13
Cc1cc(NC(=O)c2c(F)cccc2Cl)no1	5	-17	-1	2	31*
COc1cc(OC)c(-c2c3cc(O)c(=O)cc-3oc3cc(O)c(O)cc23)cc1OC	-39	-96	148*	-14	-14
O=S(=O)(Nc1cccc(S(=O)(=O)N2CCOCC2)c1)c1ccc2c(c1)OCCO2	2	0	2	-4	5
Cc1cccc(Nc2ncnc(N)c2[N+](=O)[O-])n1	-5	-26	1	-4	4
CCOc1ccc(C(=O)c2cn(CC(=O)Nc3ccc(F)c(F)c3)c3cc4c(cc3c2=O)OCCO4)cc1	.	.	1	.	22
COc1ccc(NC(=O)c2ccccc2N(Cc2ccccc2)S(C)(=O)=O)cc1	-11	0	3	-4	-8
COc1cccc(-n2nnc3c(=O)n(CC(=O)OCc4ccccc4)cnc32)c1	5	-7	0	2	50*
O=C(CCS(=O)(=O)c1cccc2nsnc12)N1CCN(Cc2ccc3c(c2)OCO3)CC1	-7	1	36*	-1	-4
N#CCSc1nc2ccccc2c2nc3ccccc3n12	-6	33*	3	0	5
Cn1c(=O)c2c(nc(N3CCOCC3)n2Cc2ccccc2F)n(C)c1=O	.	.	3	.	-4
CC1(C)Nc2ccc(O)cc2-c2c1ssc2=S	28	36*	0	3	16
COc1cccc(-c2cccc(NC(=O)C3CCN(Cc4ccc(C)o4)CC3)c2)c1	-31	-8	1	0	-13
O=C(COc1ccccc1F)Nc1ccc2nc(SCC(=O)N3CCc4ccccc43)sc2c1	.	.	2	.	13
CC(C)(C)n1nc2c(c1NC(=O)Cc1ccc(F)cc1)CSC2	-8	35*	1	-7	3
COc1ccc(Cn2c(C)nc3oc4cc(OC)ccc4c(=O)c3c2=O)cc1	-38	72*	0	-6	-11
COc1cc(CC(NC(C)=O)C(=O)NC2CCN(C(=O)C3CC3)CC2)cc(OC)c1 (configuration not stated)	-11	33*	0	-5	7
COc1ccc(C)cc1NC(=O)C(=O)NCC(c1cccnc1)N1CCN(c2ccccc2F)CC1 (configuration not stated)	.	.	0	.	5
COc1ccc(CCC(=O)NCc2nc3cccnc3n2Cc2cccc(OC)c2)cc1	.	.	-1	.	-3
CCOc1ccccc1NC(=O)c1cn(C2CCCC2)c(=O)c2c1c1ccccc1n2C	.	.	0	.	-5
O=C(OCc1c(Cl)cccc1Cl)c1ccccn1	-16	35*	0	-2	5

High-throughput results as filed in PubChem.
